In PubChem BioAssay AID743280 (The Scripps Research Institute Molecular Screening Center, 2014) one finds inhibition data, which are given here for 110 compounds.

Molecules are shown by their SMILES. Screen size: about 2,000 compounds; about 680 (34%) were called active.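 Rule for the calls: active = mean inhibition across triplicates above the hit cutoff set in the earlier primary screen (cut at about 19% in these data); inactive = the rest.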 The list is a sample of the results.

For the assay, the target named is Group 3 secretory phospholipase A2 (Homo sapiens) (UniProt Q9NZ20). In words: HGIII-sPLA2 enzyme inhibition – biochemical, QFRET, triplicate, confirmation (AID 743280).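 Note: 0% = enzyme with DMSO and 100% = DMSO wells lacking enzyme.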 The conditions noted are these: recombinant hGIII-sPLA2, BODIPY PC-A2 QFRET fluorescence; at 12.2 µM; stronger effect = higher value.
Sequence of Group 3 secretory phospholipase A2 (Homo sapiens) (Q9NZ20 whole entry, looked up): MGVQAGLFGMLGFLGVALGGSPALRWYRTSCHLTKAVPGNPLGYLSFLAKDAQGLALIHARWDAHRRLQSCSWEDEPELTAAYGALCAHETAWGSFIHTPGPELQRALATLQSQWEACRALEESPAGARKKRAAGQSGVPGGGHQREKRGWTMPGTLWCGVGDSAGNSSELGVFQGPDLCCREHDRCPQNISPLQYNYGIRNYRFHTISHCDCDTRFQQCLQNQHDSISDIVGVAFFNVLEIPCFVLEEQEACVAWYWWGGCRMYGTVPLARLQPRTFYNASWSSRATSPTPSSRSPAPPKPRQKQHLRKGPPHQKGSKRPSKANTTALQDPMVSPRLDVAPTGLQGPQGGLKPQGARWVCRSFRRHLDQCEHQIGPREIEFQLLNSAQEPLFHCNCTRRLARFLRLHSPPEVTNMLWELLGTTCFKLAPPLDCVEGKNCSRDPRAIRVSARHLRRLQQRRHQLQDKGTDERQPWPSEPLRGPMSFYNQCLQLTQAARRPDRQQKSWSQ
What is called inhibition is the drop in the measured response relative to a control, in per cent. As for `CCc1cc(-c2n[nH]c(=S)n2CC(C)C)cs1`, the inhibition was 24.9% (active).

With `CCN(CC(=O)NC1CCS(=O)(=O)C1)S(=O)(=O)c1ccccc1` (stereo not given), the inhibition was -6.89% (inactive).

Turning to `NC[C@H](Cc1ccccc1)NCCc1cc(C(F)(F)F)cc(C(F)(F)F)c1`, the inhibition is 23.4% (active).

Take `CC(NC(=O)COC(=O)Cn1cc(C(F)(F)F)ccc1=O)c1ccccc1` (stereo not given): the inhibition is 0.6% (inactive).

For the compound `Cc1ccccc1NC(=O)C1CCN(c2ncccn2)CC1`, the inhibition is -1.34% (inactive).

Take `O=C(OC12CC3CC(CC(C3)C1)C2)c1ccc(NCc2cc(O)ccc2O)cc1`: the inhibition is 42.8% (active).

Consider `COC(=O)C(C)n1cnc2c(nnn2-c2ccc(F)cc2)c1=O` (stereo not given), for which the inhibition is 1.8% (inactive).

As to `CC(=O)c1nnn(-c2ccc(Cl)cc2C#N)c1C`, the inhibition is 1.06% (inactive).

`CC(=O)NC(c1cccs1)c1cc(Br)c2cccnc2c1O` (stereo not given): the inhibition is 19.7% (active).

Regarding `Cc1[nH]c(N)nc(=S)c1CCCNc1ccccc1`, the inhibition was 18.5% (inactive).

Take `Cc1sc2nc(SCC(=O)c3ccc(O)c(O)c3)n(Cc3ccco3)c(=O)c2c1C`: the inhibition is -10.3% (inactive).

On to `CC(C(=O)Nc1ccccc1-c1ccccc1)N1CCOCC1` (stereo not given), for which the inhibition was 3.12% (inactive).

For `N=C(N)SCc1cccc2ccccc12`, the inhibition is 23.3% (active).

Take `COc1ccc(C(=O)NNC(=S)NC(=O)c2ccccc2)cc1`: the inhibition was 22.1% (active).

With `Nc1ccc2c(c1)C(O)c1ccc(Cl)cc1-2` (stereo not given), the inhibition was 26.1% (active).

With `c1ccc(C2=Nc3cccc4cccc(c34)N2)cc1`, the inhibition was 50.5% (active).

Take `CCNC(=S)Nc1ccc(OC(F)(F)F)cc1`: the inhibition is 10.7% (inactive).

For the compound `Cc1ccc(-c2csc(NNC(=O)c3ccccc3)n2)cc1`, the inhibition was 56.7% (active).

For `C=CCn1c(C23CC4CC(CC(C4)C2)C3)n[nH]c1=S`, the inhibition is 27.1% (active).

Take `CCCCCCCCCCOC(=O)C[N+](C)(C)CC1CCCCC1O` (stereo not given): the inhibition is 4.96% (inactive).

Take `Cc1cc(NCCc2c[nH]c3ccccc23)ccc1Oc1cccnc1`: the inhibition is 10.5% (inactive).

In the case of `O=C(NNc1ccccn1)c1ccc(Cl)nc1`, the inhibition was 25.9% (active).

As for `Nc1ccc(Nc2ccccc2)cc1`, the inhibition is 17.8% (inactive).

Turning to `COc1cc(NS(=O)(=O)c2ccc3ccccc3c2)c2ncccc2c1`, the inhibition is 11% (inactive).

Turning to `COc1ccc2c(c1)c(=Cc1ccc(N(C)C)cc1)c1cc(-c3ccccc3)[n+](C)n12`, the inhibition was 45.1% (active).

Take `CC(=O)/C(=N\Nc1ccc(Cl)cc1Cl)Sc1cccc2cccnc12`: the inhibition was -6.23% (inactive).

As for `COc1ccnc(NC(=S)N2CCN(c3ncc(C(F)(F)F)cc3Cl)CC2)c1`, the inhibition was 19% (inactive).

With `Cc1ccc(S(=O)(=O)N2CCOCC2)cc1C(=O)NC(=S)N(Cc1ccccc1)C(C)C`, the inhibition is 21.7% (active).

On to `O=C(NNC(=S)Nc1ccc(Br)cc1Cl)c1ccco1`, for which the inhibition was 32.4% (active).

As for `O=C1C(=O)N(Cc2ccc(-c3ccsc3)cc2)c2ccc(OC(F)(F)F)cc21`, the inhibition is 32.9% (active).

For `CN(C)S(=O)(=O)c1cccc(NC(=S)N/N=C/C(=O)c2ccccc2)c1`, the inhibition was 33.4% (active).

Regarding `CCOC(=O)C1(Cc2cccc(OC)c2)CCCN(C(=O)CCSC)C1` (stereo not given), the inhibition is 2.05% (inactive).

With `NC(c1csc(NC(=O)Nc2ccccc2Oc2ccccc2)n1)c1ccccc1Cl` (stereo not given), the inhibition was 8.22% (inactive).

As for `Cc1cccc(-n2cnc(C(=O)NNC(=S)Nc3ccccc3)c2)n1`, the inhibition is 46.5% (active).

`S=c1[nH]nc(-c2ccco2)n1/N=C/c1ccccc1`: the inhibition was 13.8% (inactive).

As to `Cc1cc(-n2nc(C)cc2C)n2ncc(-c3ccccc3)c2n1`, the inhibition is 14.7% (inactive).

With `NS(=O)(=O)c1ccc(CCNC(=O)NC2CCCCC2)cc1`, the inhibition was -1.05% (inactive).

As for `Brc1ccccc1C1Nc2cccc3cccc(c23)N1`, the inhibition is 58.1% (active).

With `Cc1ccc2sc(NNC(=O)c3ccc4c(c3)OCCO4)nc2c1C`, the inhibition was 38.7% (active).

Consider `CCOc1ccc2[nH]c(=S)sc2c1`, for which the inhibition is 27.4% (active).

As for `CCCCn1c(N)c(N(CCOC)C(=O)COc2c(C)cccc2C)c(=O)[nH]c1=O`, the inhibition was 10.8% (inactive).

Regarding `C=CCNc1scc(-c2ccccc2)[n+]1CC=C`, the inhibition is 10.9% (inactive).

For `CC(C)c1cc(C(=O)N/N=C/c2ccoc2)c(O)c(C(C)C)c1`, the inhibition is 9.71% (inactive).

As for `O=C(N/N=C/c1cc(Cl)cc([N+](=O)[O-])c1O)C(O)(c1ccccc1)c1ccccc1`, the inhibition is 35.7% (active).

`Oc1ccc2ccccc2c1N=Nc1nccs1`: the inhibition is 47.5% (active).

`CC1=CC(C)(C)NC(=S)N1c1ccccc1`: the inhibition is 14.3% (inactive).

As for `COc1ccc(NC(=O)C2C3C=CC(C3)C2C(=O)NCc2ccccn2)c(OC)c1` (stereo not given), the inhibition was 1.31% (inactive).

Regarding `O=C(NC(=S)Nc1ncccn1)c1ccccc1Br`, the inhibition was 10.1% (inactive).

On to `C/C(=N\NC(=O)CSc1nc2ccccc2c(=O)n1-c1ccccc1C)c1cccs1`, for which the inhibition was -11% (inactive).

Take `CC[C@]1(O)C[C@@H]2CN(CCc3c([nH]c4ccccc34)[C@@](C(=O)OC)(c3cc4c(cc3OC)N(C)[C@H]3[C@@](O)(C(=O)OC)[C@H](OC(C)=O)[C@]5(CC)C=CCN6CC[C@]43[C@@H]65)C2)C1`: the inhibition is 10.2% (inactive).

On to `O=C(CSc1nc2ccccc2n1Cc1ccccc1)NNC(=S)Nc1ccccc1`, for which the inhibition is 15.2% (inactive).

`Cc1c(Cl)cccc1NC(=S)NCc1ccc2c(c1)OCO2`: the inhibition is 13.1% (inactive).

Take `C#CCCCc1nc2ccccc2c(=O)n1N`: the inhibition was 1.47% (inactive).

For the compound `Cc1cccc(C)c1NC(=O)CN1C(=O)C(C)Oc2ccccc21` (stereo not given), the inhibition is 3.96% (inactive).

For `N#CC1(Nc2ccc(-c3ccc(Cl)cc3)cc2)CCCC1`, the inhibition is 24.4% (active).

As to `Nc1[nH]c(C(=O)c2ccccc2)c(-c2ccc(Br)cc2)c1C(=O)NC1CC1`, the inhibition is 12.2% (inactive).

For the compound `O=C(/C=C/c1c(Cl)cccc1Cl)NCc1ccccc1`, the inhibition is 3.51% (inactive).

Consider `CC(C)=CCCC1(C)C=Cc2c(ccc3c2[nH]c2cc(O)c(C)cc23)O1` (stereo not given), for which the inhibition was -8.08% (inactive).

With `COc1ccc(C(=O)Nc2sc(C)c(C)c2CN2CCOCC2)cc1`, the inhibition is 8% (inactive).

Regarding `Cn1c2c(c(=O)n(C)c1=O)C1c3ccccc3OCC1C(C)(C)O2` (stereo not given), the inhibition is -1.2% (inactive).

As to `CCN(Cc1ccccc1)C(=O)CN1C(=S)NC(C)(C)CC1C` (stereo not given), the inhibition is 8.88% (inactive).

Take `Cc1ccc(C2CC(c3cccc(C)c3)n3nc(N)nc3N2)cc1` (stereo not given): the inhibition is 6.67% (inactive).

As to `Cc1nnc(Sc2nc3c(c(=O)[nH]c(=O)n3C)n2Cc2ccccc2)s1`, the inhibition is -3.34% (inactive).

As for `CC(=O)Oc1ccc2c(c1)C(=O)c1ccccc1C2=O`, the inhibition is 1.09% (inactive).

Turning to `O=C(NNC(=S)NC1CCCCC1)c1ccccc1Cl`, the inhibition is 31.4% (active).

As to `Cc1cc(-c2n[nH]c(=S)n2-c2ccc(C)c(C)c2)no1`, the inhibition was 24.4% (active).

In the case of `CC(Oc1ccc2ccccc2c1)C(=O)NNC(=S)NC(=O)c1ccco1` (stereo not given), the inhibition is 22.6% (active).

On to `COc1cc(/C=N/n2c(C)n[nH]c2=S)ccc1OCc1ccccc1`, for which the inhibition was 6.69% (inactive).

On to `CC(C)(c1ccccc1)c1ccc(OCCN)cc1`, for which the inhibition was 0.24% (inactive).

Turning to `COCCCNC(=O)CNC(=S)N(Cc1cc(OC)c(OC)c(OC)c1)C1CCCC1`, the inhibition was 7.62% (inactive).

Consider `Cn1cc(Cl)c(C(=O)NNC(=S)Nc2cccc(Cl)c2)n1`, for which the inhibition is 42.3% (active).

Consider `Cc1ccc(C2Nc3ccccc3C(=O)N2CCN2CCNC2=O)cc1` (stereo not given), for which the inhibition was -3.41% (inactive).

For `CSc1ccc(NC(=O)/C=C/C(=O)O)cc1`, the inhibition was -0.31% (inactive).

For `Cc1ccc(NC(=S)NNC(=O)CSc2nnc(SCc3ccccc3Cl)s2)cc1`, the inhibition is 3% (inactive).

As to `CN(CC(=O)Nc1ccc(N2CCOCC2)cc1)CC(=O)Nc1ccccc1[N+](=O)[O-]`, the inhibition is -2.32% (inactive).

For the compound `C/C(=N/NC(=O)c1cc(Cl)ccc1O)C12CC3CC(CC(C3)C1)C2`, the inhibition is 15.1% (inactive).

`O=C(CCl)NNc1cccc(Cl)n1`: the inhibition is 74.6% (active).

Consider `O=C(NNC(=S)NC1CC2CCC1C2)c1ccc(Cl)cc1` (stereo not given), for which the inhibition is 22.9% (active).

Regarding `CCOc1ccc(Br)cc1CSC(=N)N`, the inhibition is 26% (active).

With `CC(C)CC(=O)NC(=S)NNC(=O)c1cccc([N+](=O)[O-])c1`, the inhibition is 31.6% (active).

Take `COc1cccc(NC(C)=[N+](C)CCNS(=O)(=O)c2ccc(Cl)cc2)c1`: the inhibition was -1.54% (inactive).

As for `COc1cc(OC)cc(C2=Cc3ccccc3C(CC(=O)c3ccco3)N2c2ccc(-c3cnc(OC)nc3)cc2)c1` (stereo not given), the inhibition was 1.48% (inactive).

For `S=C(NNC(=S)NC1CC2CCC1C2)NC1CC2C=CC1C2` (stereo not given), the inhibition is 22.1% (active).

With `CCCCn1c(=S)[nH]c2ccccc2c1=O`, the inhibition was 12.9% (inactive).

In the case of `Cc1cccc(NC(=S)NCCN(C2CCCCC2)C2CCCC2)c1`, the inhibition was 15.1% (inactive).

Take `CCCCOc1ccc(CSC(=N)N)cc1[N+](=O)[O-]`: the inhibition is 25.2% (active).

With `COc1ccc(Cl)cc1C(=O)NNC(=S)NC1CCCC1`, the inhibition was 38.5% (active).

`C/C(=N\Nc1ccc(Cl)nn1)c1ccccc1O`: the inhibition was 7.83% (inactive).

For `CCOc1ccc(/C=N/NC(N)=S)cc1`, the inhibition was 12.7% (inactive).

For the compound `CCOC12CC(C)(C)CC(C)(CC3=C1C(=O)CC(C)(C)C3)C2` (stereo not given), the inhibition is 0.63% (inactive).

With `Cc1c(NC(=S)NCc2ccc(F)cc2)cccc1[N+](=O)[O-]`, the inhibition is 3.91% (inactive).

For `COc1ccccc1OCC(=O)OCn1c(SC)nnc(C)c1=O`, the inhibition is -3.63% (inactive).

As for `O=C(NN1C(=O)C2C3C=CC(C3)C2C1=O)c1ccco1` (stereo not given), the inhibition was 1.65% (inactive).

Consider `NC(Cc1ccccc1)c1csc(Nc2cc(Oc3ccccc3)ncn2)n1` (stereo not given), for which the inhibition is 9.47% (inactive).

As for `COc1ccc(C(N)c2csc(NC(=O)Nc3cccc(C(F)(F)F)c3)n2)cc1` (stereo not given), the inhibition is 23% (active).

Regarding `O=C(NNC(=S)Nc1ccc(F)cc1)[C@H]1C[C@@H]1c1ccccc1`, the inhibition is 35.9% (active).

On to `CC(C)(C)c1cc2cccnc2n1Cc1cccc(F)c1`, for which the inhibition is 13.1% (inactive).

Consider `COc1ccccc1OCCn1c(SCC(N)=O)nc2ccccc21`, for which the inhibition was 13.8% (inactive).

As for `CCOC(=O)NC(=O)/C(C#N)=C\c1ccccc1`, the inhibition is -5.62% (inactive).

Take `CC(C)c1ccc(Nc2nnc(SCC(=O)c3nnc(-c4ccccc4)o3)s2)cc1`: the inhibition was 6.4% (inactive).

Turning to `COc1ccc(C(=O)NC(=S)NNC(=O)c2c(-c3ccccc3)noc2C)cc1`, the inhibition was 35.4% (active).

For the compound `COCCn1c(SCC(=O)Nc2cc(OC)ccc2OC)nc2c(c1=O)SC(C)C2` (stereo not given), the inhibition is -3.55% (inactive).

As for `Cc1c(C(=O)N/N=C/c2ccccc2)[nH]c2c([N+](=O)[O-])cccc12`, the inhibition was -5.71% (inactive).

As to `CN(C)c1ccc(NC(=O)NC2CCCCN(Cc3ccc(Cl)cc3)C2=O)cc1` (stereo not given), the inhibition is 6.59% (inactive).

As for `O=C(Nc1cccc(F)c1)c1cc(-c2ccco2)nc2ccccc12`, the inhibition is 9.4% (inactive).

In the case of `O=C(COc1ccc(S(=O)(=O)NCc2ccccc2)cc1)N1CCOCC1`, the inhibition is -1.27% (inactive).

Turning to `CSC1=NN(c2ccccc2)CN(c2ccccc2)N1C`, the inhibition is 25.6% (active).

Regarding `C/C(=N\NC(=S)Nc1ccc(C)cc1)c1cc2ccccc2o1`, the inhibition was 40.2% (active).

`Cc1cccc(N2CCN(c3ccc(NC(=O)/C=C\C(=O)O)cc3)CC2)c1`: the inhibition is 7.11% (inactive).

As for `CCc1cccc(CC)c1NC(=S)NCc1ccc2[nH]c(C)cc2c1`, the inhibition was -6.2% (inactive).
